The supplement of paper PMC6555819

How the values were obtained:
Experiment in all cases: PBM binding z-score (relative to random genomic background probes); higher = stronger binding; sequences stand for … in GC…GCGATTGACAGCGTAGAATGAAGG
[1] = system: FXR:RXRa (NR concentration 270 nM, RXRa partner concentration 90 nM)
Method in brief: (§1)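 Scanned fluorescence from custom Agilent 4×180K protein-binding microarrays was regression-normalized. Binding z-scores use random background probes as reference. Ligand-free nuclear receptor dimers were incubated on the arrays for 1 h and detected with antibodies against each partner (one per run).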

[2] = system: LXRa:RXRa (NR concentration 270 nM, RXRa partner concentration 90 nM)
Method in brief: as §1

[3] = system: LXRa homodimer (NR concentration 270 nM)
Method in brief: as §1

[4] = system: LXRb:RXRa (NR concentration 270 nM, RXRa partner concentration 90 nM)
Method in brief: as §1

[5] = system: LXRb homodimer (NR concentration 270 nM)
Method in brief: as §1

[6] = system: PPARa:RXRa (NR concentration 270 nM, RXRa partner concentration 90 nM)
Method in brief: as §1

[7] = system: PPARg:RXRa (NR concentration 180 nM, RXRa partner concentration 90 nM)
Method in brief: as §1

[8] = system: PPARg:RXRa 270nM:90nM, anti-RXR (NR concentration 270 nM, RXRa partner concentration 90 nM)
Method in brief: as §1

[9] = system: PPARg:RXRa 30nM:10nM, anti-RXR (NR concentration 30 nM, RXRa partner concentration 10 nM)
Method in brief: as §1

[10] = system: PPARg:RXRa 90nM:30nM, anti-RXR (NR concentration 90 nM, RXRa partner concentration 30 nM)
Method in brief: as §1

[11] = system: PPARg:RXRa DBDmut IVT, anti-RXR (DBD mutation: RXRa K156A/R161A, NR concentration 270 nM, RXRa partner concentration 90 nM)
Method in brief: as §1

[12] = system: PPARg:RXRa IVT, anti-PPARg (NR concentration 270 nM, RXRa partner concentration 90 nM)
Method in brief: as §1

[13] = system: PPARg DBDmut:RXRa IVT, anti-PPARg (DBD mutation: PPARg1 K132A/R137A, NR concentration 270 nM, RXRa partner concentration 90 nM)
Method in brief: as §1

[14] = system: PPARg DBDmut IVT, anti-PPARg (DBD mutation: PPARg1 K132A/R137A, NR concentration 270 nM)
Method in brief: as §1

[15] = system: PPARg homodimer (NR concentration 180 nM)
Method in brief: as §1

[16] = system: PXR:RXRa (NR concentration 270 nM, RXRa partner concentration 90 nM)
Method in brief: as §1

[17] = system: PXR homodimer (NR concentration 270 nM)
Method in brief: as §1

[18] = system: RARa:RXR (NR concentration 270 nM, RXRa partner concentration 90 nM)
Method in brief: as §1

[19] = system: RARa homodimer (NR concentration 270 nM)
Method in brief: as §1

[20] = system: RARb:RXRa (NR concentration 270 nM, RXRa partner concentration 90 nM)
Method in brief: as §1

Sequence	PBM binding z-score [1]	PBM binding z-score [2]	PBM binding z-score [3]	PBM binding z-score [4]	PBM binding z-score [5]	PBM binding z-score [6]	PBM binding z-score [7]	PBM binding z-score [8]	PBM binding z-score [9]	PBM binding z-score [10]	PBM binding z-score [11]	PBM binding z-score [12]	PBM binding z-score [13]	PBM binding z-score [14]	PBM binding z-score [15]	PBM binding z-score [16]	PBM binding z-score [17]	PBM binding z-score [18]	PBM binding z-score [19]	PBM binding z-score [20]
TCTGCTAGGTCAACGATGGTCTGCTAATCTGCTA	2.95	2.1	-0.371	1.35	0.041	2.92	1.92	2.64	1.66	2.11	3.96	3.88	0.46	1.25	0.811	0.995	-0.719	2	-0.907	3.83
AGTCAAAGTTCAGGACTAGGTAACGTAAAGCACG	3.95	3.56	1.18	1.7	0.0894	3.41	4.81	5.05	2.27	4.21	0.593	3.09	0.657	0.484	1.73	2.41	1.04	2.4	1.11	4.13
ATCGAAAGGTCGACGAGGTGAGTATACACCGTTT	4.62	3.32	-0.0538	2.73	0.533	4.52	2.85	3.18	1.02	2.34	0.442	1.82	0.853	1.45	1.32	3.15	0.642	4.09	1.19	3.73
TAGCCTAGGTCATTCGGCCAGTATAGTACGCATC	4.5	3.51	1.18	2.52	0.814	3.48	2.78	2.43	0.539	1.55	1.85	2.83	-0.386	-0.398	0.361	1.39	-0.455	2	-0.658	3.6
TCGAGTAGGTTAGTCGGGGCTTTCAGCCAACATA	-0.154	-0.116	-0.783	-0.0101	-1.08	0.158	-0.922	0.148	0.909	0.595	1.86	0.952	-1.71	-1.29	-0.983	-0.467	-0.898	-0.14	-1.19	0.0518
GCTAACAGGCCATTTGGGTCACTCAATGACGGGC	0.418	0.268	-0.00824	0.389	-0.169	1.73	0.912	0.349	-0.624	-0.263	1.61	1.82	-0.246	-0.627	0.24	0.795	0.0442	1.03	-0.111	1.81
ACTATTAGTTGAGACGAGGGCCACCGATAGGTTG	-0.105	-0.102	-0.224	-0.593	0.0596	-0.508	0.594	-0.159	0.0911	-0.12	-0.292	0.0879	0.833	0.398	-0.375	-0.504	-0.253	-0.185	0.235	0.235
